The text below walks through data of PMC12431657, “Discovery and mechanistic insights of dibenzoylmethane as a broad spectrum inhibitor of coronavirus” (PLOS Pathogens, 2025).

Where a name gives a salt, the structure may show the parent alone. Read-outs that look alike come from different tables or passages of the source. In all, about 3,300 compounds went through this assay and about 95 (3%) showed an effect of 50% or more. The sample holds strong results, similar compounds and a random draw of the others, so the mix is not that of the screen.

The test system of this assay is HCoV-229E. More on the design: species or system Huh-7; HTS, protection from HCoV-229E induced cell death, luminescent cell viability (CellCounting-Lite 2.0), inhibition rate. As to conditions: 24 h post infection, 1 h compound pre-incubation, 10 µM, inhibitor.

`COc1c(/C=C/C(=O)c2ccc(O)cc2)ccc(O)c1CC=C(C)C` [Licochalcone C]: the “229E Inhibition rate” value turned out to be 5%.

As for `CC(=O)NCC(=O)O` [N-Acetylglycine], the “229E Inhibition rate” value worked out at 10.2%. Regarding `COc1c(CC=C(C)C)c(O)cc2oc(=O)c(-c3ccc(O)cc3O)cc12` [Glycycoumarin], the “229E Inhibition rate” value stood at 5.6%. Regarding `COc1c(CC=C(C)C)c(O)cc2oc(=O)c3c4ccc(O)cc4oc3c12` [Neoglycyrol], the “229E Inhibition rate” value was determined as 90.8%. `CC(C)=CCc1cc2c(cc1O)oc(=O)c1c3ccc(O)cc3oc21` [Psoralidin]: the “229E Inhibition rate” value was 43.7%.

For `C[n+]1cccc(C(=O)[O-])c1` [Trigonelline (chloride)], the “229E Inhibition rate” value (229E Inhibition rate, 24 h) worked out at 13.3%. On to `C[C@@H]1C(=O)O[C@H]2[C@H](O)[C@@]34[C@H]5C[C@@H](C(C)(C)C)[C@]36[C@@H](OC(=O)[C@@H]6O)O[C@@]4(C(=O)O5)[C@@]12O` [Ginkgolide B], for which the “229E Inhibition rate” value is recorded as 25.6%. As to `CC1=C2[C@@H](OC1=O)[C@H](O)[C@]13[C@H]4C[C@@H](C(C)(C)C)[C@]15[C@@H](OC(=O)[C@@H]5O)O[C@@]23C(=O)O4` [Ginkgolide K], the “229E Inhibition rate” value was determined as 62%. As for `C[C@@H]1C(=O)O[C@H]2C[C@@]34[C@H]5C[C@@H](C(C)(C)C)[C@]36[C@@H](OC(=O)[C@@H]6O)O[C@@]4(C(=O)O5)[C@]21O` [Ginkgolide A], the “229E Inhibition rate” value was 11.6%. For `OC[C@H]1O[C@@](CO)(OC[C@@]2(OC[C@@]3(OC[C@@]4(OC[C@@]5(OC[C@@]6(OC[C@@]7(OC[C@@]8(O[C@H]9O[C@H](CO)[C@@H](O)[C@H](O)[C@H]9O)O[C@H](CO)[C@@H](O)[C@@H]8O)O[C@H](CO)[C@@H](O)[C@@H]7O)O[C@H](CO)[C@@H](O)[C@@H]6O)O[C@H](CO)[C@@H](O)[C@@H]5O)O[C@H](CO)[C@@H](O)[C@@H]4O)O[C@H](CO)[C@@H](O)[C@@H]3O)O[C@H](CO)[C@@H](O)[C@@H]2O)[C@@H](O)[C@@H]1O` [Fructo-oligosaccharide DP9/GF8], the “229E Inhibition rate” value turned out to be 41%. Consider `CCc1ccc(O)cc1O` [4-Ethylresorcinol], for which the “229E Inhibition rate” value amounted to 19.1%. Take `CC(C)=CCC/C(C)=C/CC/C(C)=C/CC/C(C)=C/CC1=C(C)C(=O)c2ccccc2C1=O` [Menaquinone-4]: the “229E Inhibition rate” value was found to be 4.1%.

With `CC(C)=CCC1=C(O)C(=O)c2ccccc2C1=O` [Lapachol], the “229E Inhibition rate” value amounted to 54.4%. As to `CC(C)=CCC1=CC(=O)c2ccccc2C1=O` [Deoxylapachol], the “229E Inhibition rate” value was 8.4%.

As for `C[C@@H]1O[C@@H](O[C@H]2[C@H](O[C@H]3CC[C@@]4(C)[C@@H](CC[C@]5(C)[C@@H]4CC=C4[C@@H]6CC(C)(C)CC[C@]6(C(=O)O)CC[C@]45C)[C@]3(C)CO)OC[C@H](O)[C@@H]2O)[C@H](O)[C@H](O[C@@H]2O[C@H](CO)[C@@H](O[C@@H]3O[C@H](CO)[C@@H](O)[C@H](O)[C@H]3O)[C@H](O)[C@H]2O)[C@H]1O` [Macranthoside B], the “229E Inhibition rate” value is given as 9.3%. As to `NCCc1cc(O)c(O)c(O)c1` [5-Hydroxydopamine hydrochloride], the “229E Inhibition rate” value was 11.7%. Consider `O=P(O)(O)OC(CO)CO` [β-Glycerophosphate (disodium salt hydrate)], for which the “229E Inhibition rate” value is given as 11.7%. Consider `COc1cc(OC)c(CCC(=O)c2ccc(O)cc2)c(OC)c1` [Loureirin B], for which the “229E Inhibition rate” value is 16%. Regarding `Oc1cc2cc[nH]c2cc1O` [5,6-Dihydroxyindole], the “229E Inhibition rate” value was 1.6%. For `CC(=O)O[C@@H]1C[C@H](O)[C@@]23CO[C@@H](O)[C@]1(C)[C@@H]2C[C@@H](O)[C@]1(C)[C@@H]3C(=O)[C@H](OC(C)=O)[C@@]2(C)[C@H](c3ccoc3)C[C@H]3O[C@]321` [Toosendanin], the “229E Inhibition rate” value is listed as 23.4%. As for `C[C@@H](CO[C@@H]1O[C@H](CO)[C@@H](O)[C@H](O)[C@H]1O)[C@@H]1CC[C@@]2(CC[C@]3(C)[C@H](CC[C@@H]4[C@@]5(C)CC[C@H](O[C@@H]6O[C@H](CO)[C@@H](O)[C@H](O)[C@H]6O[C@@H]6OC[C@@H](O)[C@H](O)[C@H]6O)[C@@](C)(CO[C@@H]6O[C@H](CO)[C@@H](O)[C@H](O)[C@H]6O)[C@@H]5CC[C@]43C)[C@H]2O)CO1` [Hosenkoside M], the “229E Inhibition rate” value came to 10.1%. Same read-out and setting: with `C[C@H](CO[C@@H]1O[C@H](CO)[C@@H](O)[C@H](O)[C@H]1O)[C@H]1CC[C@@]2(CC[C@]3(C)[C@H](CC[C@@H]4[C@@]5(C)CC[C@H](O[C@@H]6O[C@H](CO)[C@@H](O)[C@H](O)[C@H]6O[C@@H]6O[C@H](CO)[C@@H](O)[C@H](O)[C@H]6O)[C@@](C)(CO)[C@@H]5CC[C@]43C)[C@H]2O)CO1` [Hosenkoside B] the figure was 10.3%. On to `C[C@@H](CO[C@@H]1O[C@H](CO)[C@@H](O)[C@H](O)[C@H]1O)[C@@H]1CC[C@@]2(CC[C@]3(C)[C@H](CC[C@@H]4[C@@]5(C)CC[C@H](O[C@@H]6O[C@H](CO)[C@@H](O)[C@H](O)[C@H]6O[C@@H]6O[C@H](CO)[C@@H](O)[C@H](O)[C@H]6O)[C@@](C)(CO[C@@H]6O[C@H](CO)[C@@H](O)[C@H](O)[C@H]6O)[C@@H]5CC[C@]43C)[C@H]2O)CO1` [Hosenkoside K], for which the “229E Inhibition rate” value amounted to 58.2%. For the molecule `O=C(O)Cc1ccc(O)cc1` [4-Hydroxyphenylacetic acid], the “229E Inhibition rate” value was 52.1%. With `O=C(O)Cc1ccc(O)c(O)c1` [3,4-Dihydroxybenzeneacetic acid], the “229E Inhibition rate” value is reported as 39.5%. With `O=C(O)C(=O)Cc1ccc(O)cc1` [4-Hydroxyphenylpyruvic acid], the “229E Inhibition rate” value is reported as 21.1%. As for `CN(C)CC(=O)O` [N-Methylsarcosine], the “229E Inhibition rate” value amounted to 11.2%. Regarding `COc1cc(/C=C/C(=O)OC(C)C)ccc1O` [Isopropyl ferulate], the “229E Inhibition rate” value is 36.5%. For `C[C@@H]1O[C@@H](Oc2cc(O)c3c(c2)O[C@H](c2ccc(O)c(O)c2)[C@@H](O)C3=O)[C@H](O)[C@H](O)[C@H]1O` [Taxifolin 7-O-rhamnoside], the “229E Inhibition rate” value worked out at 9.6%. As to `C[C@H](CC[C@@H](O)C(C)(C)O)[C@H]1CC[C@@]2(C)[C@@H]3CC=C4[C@@H](CC[C@H](O)C4(C)C)[C@]3(C)C(=O)C[C@]12C` [Bryodulcosigenin], the “229E Inhibition rate” value is listed as 12.5%. With `COc1cc2ccc(=O)oc2c(O[C@@H]2O[C@H](CO)[C@@H](O)[C@H](O)[C@H]2O)c1O` [Fraxin], the “229E Inhibition rate” value was 10.9%.
